From PubChem BioAssay (NCATS) come the findings set out here.

A number with no mark means an inactive call. Inconclusive results are not listed. Calls of active or inactive are those of the source. The call rests on the fitted dose curve; in most records, active means well fitted curve in the direction sought with a large enough effect; inconclusive means small, poorly fitted or top-dose-only effect, or another doubt; inactive means no such curve, though single readings can be large; an effect the other way counts as inactive or inconclusive.

Assay [1] can be described thus: qHTS for inhibitors of adenylyl cyclases using a fission yeast platform: a pilot screen against the NCATS LOPAC library (AID 1347410).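 Further: plate controls were DMSO vehicle for no effect and DPI positive control for full effect.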 In short, it runs like this: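 Read-out: fbp1-GFP fluorescence by laser scanning cytometry (488 nm laser), a gain of signal when AC/cAMP-PKA signalling is inhibited. Strain CHP2027 expressing AC9, GNAS and PDE4D2; compounds at up to 57 µM; 18 h, 30C.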

Assay [2] has as its target Single-stranded DNA cytosine deaminase (Homo sapiens) (UniProt Q9GZX7). Kind of assay: Validation qHTS assay for inhibitors of Activation Induced Cytidine Deaminase (AID): AID signal (AID 1347429). Further: on the % scale 0 is the no-effect control and ±100 the full control effect. The method, boiled down: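 AID+UDG coupled FRET deamination; cpds up to 114 uM final; DJC20/DJC23 substrate, 4 hr RT; NaOH stop, 30 min RT; read Ex 540/Em 590.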
Assay [3] in a line: Primary qHTS for inhibitors of La Crosse Virus (LACV) - induced cell death in SH-SY5Y cells (AID 1508616).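 Further: top concentration of the series differs between compounds; 0% = infected DMSO wells and 100% = uninfected DMSO wells; higher means more rescue of cells from virus-induced death.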 The method, boiled down: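 Cytopathicity rescue screen: compounds pinned onto SH-SY5Y cells, which are then infected with LACV (MOI 0.01) and held 6 days at 37C. Percent activity is scaled between infected DMSO control and uninfected DMSO control.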
A general note: Quantitative high-throughput screening tests each substance at several concentrations.

In assay [4] the target is Calcium and integrin-binding protein 1 (Homo sapiens) (UniProt Q99828). The assay is described as follows: Validation qHTS for Identification of Calcium Integrin Binding protein 1 (CIB1) Competitor (AID 1508618). Further: on the % scale 0 is the no-effect control and ±100 the full control effect. The method, boiled down: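 CIB1-GST (1 uM final) in 5 mM HEPES pH 7.4, 125 mM NaCl, 5 mM CaCl2, 0.01% Tween20 was preincubated 15 min at room temperature with compound (up to 114 uM), then FITC-alphaIIb peptide (100 nM) added for 15 min; fluorescence polarization read.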

For assay [5] the target is unchanged. The assay is described as follows: Primary qHTS for Identification of Calcium Integrin Binding Protein 1 (CIB1) Competitor (AID 1508620).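 Further: GST tagged CIB1 binding a fluorescein labelled alphaIIb integrin peptide tracer; top concentration of the series differs between compounds; on the % scale 0 is the no-effect control and ±100 the full control effect.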 In short, it runs like this:
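Fluorescence polarization competition: GST-tagged CIB1 (1 uM final) preincubated with compound 15 min at room temperature, then FITC-labelled alphaIIb peptide (100 nM final) added. After 15 min at room temperature, polarization read at Ex 480/Em 540.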

Assay [6] can be described thus: qHTS to identify inhibitors of the type 1 interferon - major histocompatibility complex class I in skeletal muscle: primary screen against the NCATS Mechanism Interrogation Plate v5.0 (MIPE) Libary (AID 1347411).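 Further: plate controls were vehicle for no effect and reference inhibitor for full effect; nearly all actives have a fitted effect of over 65% in size.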 In short, it runs like this: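 HLA-B HiBit myoblasts, dexamethasone-free medium + 4 ng/ml IFN-b, 24 h compound, 11-pt 1:3 from 46 uM final. Readout: Nano-Glo HiBiT lytic luminescence after 10 min lysis, RT.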

For assay [7], the target named is Protein phosphatase 1D (Homo sapiens) (UniProt O15297). Kind of assay: Rhodamine-PBP qHTS Assay for Modulators of WT P53-Induced Phosphatase 1 (WIP1) (AID 1347425). Further: % of control where 0% means no effect. In short, it runs like this: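 Read-out: Rhodamine-PBP fluorescence (ex 525/em 598 nm) for released Pi, read each minute for 11 min after adding 10 uM VEPPL-pS-QETFS; signal taken as f1 minus pre-substrate f0. Enzyme 5 nM WIP1 with 1 hr room-temperature compound preincubation.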

Assay [8] shares this target. Kind of assay: RapidFire Mass Spectrometry qHTS Assay for Modulators of WT P53-Induced Phosphatase 1 (WIP1) (AID 1347424). Further: potency means the concentration at half of the fitted maximal effect.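 On activity change, negative = inhibition: series mostly up to about 63 µM; plate controls were DMSO wells for no effect and GSK830371 inhibitor control at 10 µM for full effect.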 The method, boiled down: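 RapidFire MS readout of dephosphorylated VEPPL-S-QETFS product, with 1 uM isotope-labelled peptide standard. Reaction: 10 nM WIP1, 2 uM phosphopeptide substrate, 5 min, room temperature, after 1 h compound preincubation; stopped with 0.5% formic acid.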

In assay [9] the target is Calcium and integrin-binding protein 1 (Homo sapiens) (UniProt Q99828). Kind of assay: Confirmatory qHTS for Identification of Calcium Integrin Binding Protein 1 (CIB1) Competitor (AID 1508617). Further: on the % scale 0 is the no-effect control and ±100 the full control effect; nearly all actives have a fitted effect of over 65% in size. The source says: Assay Provider: Ulhas P. Naik, PhD
Sidney Kimmel Medical College
Thomas Jefferson University, Philadelphia, PA
Primary function of platelets is to maintain hemostasis. At the site of vascular injury, platelets adhere to adhesive proteins such as collagen and von Willebrand factor. Adherent platelets are activated and generate soluble platelet agonists such as thrombin, ADP and thromboxane A2. Following exposure of circulating platelets to these agonists, results in platelet shape change, granule secretion and activation of platelet integrin alphaIIb-beta3. Ligand binding to activated integrin alphaIIb-beta3 triggers outside-in signaling, leading to platelet aggregation, stabilization of platelet plug, and clot retraction. Upon atherosclerotic plaque rupture also causes platelet plug formation, which underlies a number of cardiovascular diseases such as myocardial infraction and stroke. A number of anti-platelet drugs such as aspirin, clopidogrel, prasugrel, vorapaxar, and eptifibatide are currently available to prevent the thrombotic complications. However, these anti-platelet agents have several limitations including inherent variability in individual responses, developing resistance, and serious bleeding side effects. For these reasons they are not suitable for long-term protection. Based on the experiences with current anti-platelet drugs, it appears that the most useful therapeutic approach is to intersect the secondary responses such as integrin outside-in signaling or recruitment of platelets by TxA2 and secreted ADP. Compounds, which can largely preserve the primary hemostatic function of platelets but inhibit secondary response will be most desired therapeutic agents for treatment of cardiovascular disease.
CIB1 is a calcium integrin binding protein, which specifically interact with the alphaIIb subunit of integrin alphaIIb-beta3. Binding of CIB1 to alphaIIb regulates the outside-in signaling in platelets, which is needed for thrombus stabilization and thrombus growth. […] Therefore, we propose that discovery of a small molecule that can prevent the association of CIB1 and alphaIIb-beta3 will be a potential anti-platelet agent that can block the thrombus formation without undue effect on hemostasis.
To develop fluorescence polarization (FP) assay using fluorescently labeled alphaIIb peptide and CIB1 protein. Using FP assay characterize the binding affinity, competitive inhibition, and acceptable Z factor (0.5 to1) in order to perform the HTS to identify small molecule compound that can prevent CIB1 binding to platelet integrin alphaIIb-beta3. Active compounds were re-acquired and validated using confirmatory and counterscreens.
[1] Naik MU, Nigam A, Manrai P, et al. CIB1 deficiency results in impaired thrombosis: the potential role of CIB1 in outside-in signaling through integrin alpha IIb beta 3. J Thromb Haemost. 2009;7(11):1906-1914. doi:10.1111/j.1538-7836.2009.03581.
SEQUENCE No. (1, 2, 3, etc.); […] (e.g., Cells, Incubation, Reagent, etc.); VALUE and DESCRIPTION.
1; Reagent; 3 uL; Protein or buffer (4/3x)
2; Compound; 46 nL; Control inhibitor / compound library
3; Time; 15 min; Room temperature incubation
4; Reagent; 1 uL; Fluorescent labeled peptide (4x)
5; Time; 1000 rpm; Centrifuge
6; Time; 15 min; Room temperature incubation
7; Detection; Ex 480/ Em 540; ViewLux Fluorescence Read
NOTES (numbers refer to sequence above)
1; Protein Mixture: C1B1-GST (final concentrations of 1 uM). Buffer composition: 5 mM HEPES pH 7.4, 125 mM NaCl, 5 mM CaCl2, 0.01% Tween20.
2; Control Inhibitor: unlabeled peptide (final concentration range 17.4 nM to 572 uM). Compound Library final concentration range 18.3 nM to 114 uM.
3; Room temperature incubation.
4; Fluorescent Labeled Peptide: FITC-alphaIIb (final concentration of 100 nM). Sequence of alphaIIb peptide: Acetyl-[…]-FITC (purity is 95.83%).
6; Room temperature incubation.
[…]

Assay [10] can be described thus: Counterscreen qHTS for small molecule stabilizers of the endoplasmic reticulum resident proteome: GLuc-NoTag assay (AID 1508627).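 Further: SH-SY5Y cells given compound then 100 nM thapsigargin to empty ER calcium; series mostly up to about 76 µM; 0% = thapsigargin alone and -100% = DMSO vehicle control.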 The method, boiled down: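 Counterscreen line: SH-SY5Y-GLuc-NoTag. Seed, 5 h; compound, 19 h; thapsigargin 100 nM, 4 h; 37C/5% CO2. Readout: secreted GLuc luminescence, coelenterazine 0.07x final, no lysis.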

Protein phosphatase 1D (Homo sapiens), sequence (O15297 whole entry, looked up): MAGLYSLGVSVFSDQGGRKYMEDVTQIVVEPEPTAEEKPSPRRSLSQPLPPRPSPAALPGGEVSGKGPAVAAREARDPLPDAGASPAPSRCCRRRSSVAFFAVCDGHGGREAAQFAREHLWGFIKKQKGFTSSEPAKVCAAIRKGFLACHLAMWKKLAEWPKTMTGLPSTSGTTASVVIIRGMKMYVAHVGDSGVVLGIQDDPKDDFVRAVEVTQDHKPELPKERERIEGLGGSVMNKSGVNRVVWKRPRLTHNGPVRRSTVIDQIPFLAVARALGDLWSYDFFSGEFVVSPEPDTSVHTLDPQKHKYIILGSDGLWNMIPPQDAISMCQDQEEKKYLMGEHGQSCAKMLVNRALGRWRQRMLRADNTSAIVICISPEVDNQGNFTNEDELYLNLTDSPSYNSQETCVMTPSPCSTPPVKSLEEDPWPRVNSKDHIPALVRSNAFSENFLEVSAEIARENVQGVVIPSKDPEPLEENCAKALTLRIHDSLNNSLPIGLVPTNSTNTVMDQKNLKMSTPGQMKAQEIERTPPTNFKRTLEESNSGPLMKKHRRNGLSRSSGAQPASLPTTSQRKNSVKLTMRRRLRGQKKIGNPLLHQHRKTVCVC
Single-stranded DNA cytosine deaminase (Homo sapiens), sequence (Q9GZX7 whole entry, looked up): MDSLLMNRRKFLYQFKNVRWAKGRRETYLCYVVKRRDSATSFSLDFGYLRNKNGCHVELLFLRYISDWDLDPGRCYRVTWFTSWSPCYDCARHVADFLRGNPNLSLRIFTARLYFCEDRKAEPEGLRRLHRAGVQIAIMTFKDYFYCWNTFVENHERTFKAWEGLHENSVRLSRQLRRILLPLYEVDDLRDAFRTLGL
Calcium and integrin-binding protein 1 (Homo sapiens), sequence (Q99828 whole entry, looked up): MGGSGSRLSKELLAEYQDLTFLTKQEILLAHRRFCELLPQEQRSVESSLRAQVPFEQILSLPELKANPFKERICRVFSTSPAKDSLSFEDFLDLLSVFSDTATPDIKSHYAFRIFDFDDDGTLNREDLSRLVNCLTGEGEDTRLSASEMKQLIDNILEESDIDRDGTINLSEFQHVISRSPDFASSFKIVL

Regarding `N[C@@H](Cn1ccc(=O)c(O)c1)C(=O)O`, the compound was classed as inactive in [1], in [2], in [3] and in assay [4]. In addition, the activity change, negative = inhibition in assay [5] is 2.21% [at 12.4 µM].
Take `Cn1cnc2c(NCc3ccccc3)nc(NCCO)nc21`: the compound was called inactive in [1], in assay [2], in assay [3] and in [4].
In the case of `CC1(C)O[C@@H]2C[C@H]3[C@@H]4CCC5=CC(=O)C=C[C@]5(C)[C@@]4(F)[C@@H](O)C[C@]3(C)[C@]2(C(=O)CO)O1`, the Potency result in assay [6] and in assay [5] was “inactive” in each case. Also, the call in [7] and in assay [3] was inactive.
Consider `CO/N=C(/C(=O)N[C@@H]1C(=O)N2C(C(=O)O)=C(Cn3nnc(C)n3)CS[C@H]12)c1csc(N)n1`, for which the Potency result in [8] was “inactive”. The compound was classed as inactive in [7] and in assay [3].
Take `CN(C)c1cc2c(Nc3ccc4c(cnn4Cc4ccccc4)c3)ncnc2cn1`: the outcome in [1], in assay [2], in assay [3] and in assay [4] was inactive.
As to `C[C@H]1C[C@H]2[C@@H]3CCC4=CC(=O)C=C[C@]4(C)[C@H]3C(=O)C[C@]2(C)[C@@]1(O)C(=O)CO`, the Potency result in assay [6] and in assay [5] was “inactive” in each case. For the same compound, the outcome in assay [7] and in assay [3] was inactive.
Turning to `O=C(Nc1ccc(S(=O)(=O)N2CCOCC2)cc1)c1cc(Cl)ccc1NS(=O)(=O)c1ccc(Cl)s1`, the Potency result in assay [6] and in assay [9] was “inactive” each time. Besides, the Potency in assay [8] is 11.2 µM (active). Further, in [3], the call was inactive.
For `COc1cccc2c1[C@@H]1CN(CCCCn3c(=O)[nH]c4c(sc5ncc(-c6ccccc6)nc54)c3=O)C[C@@H]1CO2`, the compound was called inactive in assay [1], in assay [2] and in assay [4].
For the compound `CNC[C@H](O)[C@@H](O)[C@H](O)[C@H](O)CO`, the Potency result in assay [6], in assay [8] and in assay [5] was “inactive” in each case. The compound was classed as inactive in [3].
Turning to `CCCCCCCCCCCCCCCC[n+]1ccccc1`, the Potency result in assay [8] is “inactive”. Besides, the outcome in [7] was inactive.
On to `O=C(O)C(=O)Nc1cccc(-c2nn[nH]n2)c1`, for which the Potency result in [6], in [8] and in assay [5] was “inactive” in each case. The result in assay [7] and in assay [3] was inactive.
Regarding `C[N+](C)(C)CCO`, the result in [1], in assay [2], in assay [3] and in assay [4] was inactive.
On to `COc1ccccc1N1CCN(CCN2C(=O)CC3(CCCC3)CC2=O)CC1`, for which the compound was called inactive in assay [1], in [2], in [3] and in [4]. In assay [5], the Potency result was “inactive”.
Regarding `NC(N)=NCCCCN=C(N)N`, the call in assay [1], in assay [2], in assay [3] and in assay [4] was inactive.
`Nc1ncnc2n[nH]c(Nc3ccc(F)cc3)c12`: the compound was called inactive in assay [1], in assay [2], in [3] and in [4]. For the same compound, the Potency result in assay [5] is “inactive”.
Turning to `Clc1ccc2c(c1)N=C(N1CCNCC1)c1ccccc1N2`, the compound was classed as inactive in [1], in assay [2], in assay [3] and in assay [4]. The Potency entry in assay [5] and in [10] was “inactive” each time.
For the compound `CC(C)C(C)(C)C(C)(C)C(C)(C)S`, the Potency result in assay [8] was “inactive”. The compound was called inactive in assay [7] and in assay [3].
